The source of these data is PubChem BioAssay.

Active and inactive are the calls of the source.

The nature of assay [1]: A549 cell viability effects, profiling panel, calcein-AM fluorescence, 48 h, basal (AID 1162). The settings on record: higher = more signal.
Assay [2] is described as follows: adipocyte viability effects, profiling panel, cell-based, 3T3-L1 adipocytes, calcein-AM fluorescence, 48 h, basal (AID 1163). The conditions noted are these: 3T3-L1 adipocytes viability, higher = more signal.
Assay [3] can be described thus: HepG2 cell viability effects, profiling panel, calcein-AM fluorescence, 48 h, basal (AID 1164). The settings on record: higher = more signal.
Assay [4] can be described thus: MM1S cell viability effects, profiling panel, calcein-AM fluorescence, 48 h, basal (AID 1165).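 Also: viability of MM1S multiple myeloma cells under basal unstimulated conditions.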 The conditions noted are these: higher = more signal.
Assay [5] can be described thus: basal RPMI8226 viability, no added stimulus, profiling panel, cell-based, calcein-AM fluorescence, 48 h, PK04 Diversity Set (AID 1166).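 Also: cells grown under basal conditions without added stimulus.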 The conditions noted are these: RPMI8226 myeloma viability, higher = more signal.
The nature of assay [6]: basal HepG2 mitochondrial membrane potential changes, profiling panel, cell-based, JC-1 fluorescence, 24 h, 100 nL compound (AID 1167). The conditions noted are these: higher = more signal.
Assay [7] can be described thus: basal 3T3-L1 adipocyte mitochondrial potential changes, profiling panel, cell-based, JC-1 fluorescence, 3T3-L1 adipocytes, 24 h, 100 nL compound (AID 1168). The conditions noted are these: JC-1 mitochondrial fluorescence, higher = more signal, called active from +8 up or from −8 down.
A short description of assay [8]: basal RPMI8226 mitochondrial membrane potential changes, profiling panel, cell-based, JC-1 fluorescence, 24 h, 100 nL compound (AID 1169). The settings on record: RPMI8226 myeloma, JC-1 mitochondrial potential fluorescence, higher = more signal.
A short description of assay [9]: basal MM1S mitochondrial membrane potential changes, profiling panel, cell-based, JC-1 fluorescence, 24 h, 100 nL compound (AID 1170). The conditions noted are these: higher = more signal.
Assay [10] can be described thus: A549 lung cancer cell viability effects, profiling panel, resazurin fluorescence, 24 h, PK04 Diversity Set (AID 1171). The conditions noted are these: higher = more signal, called active from +8 up or from −8 down. Background: Alamar Blue is a resazurin reagent that responds to reducing activity.
Also: test concentration not given here.

Turning to `COc1ccc([Si](C)(C)[C@H]2[C@H](CC(=O)N(CCO)Cc3ccccc3)O[C@@]3(C(=O)N(C)c4ccccc43)[C@@H]2C)cc1`, the z-score was -0.836 in assay [1]; 0.899 in assay [2]; -1.12 in assay [3]; -1.84 in assay [4]; -3.42 in [5]; -0.433 in assay [6]. Also, the z-score in assay [7] is 0.505 (inactive); in assay [8], -0.965; in [9], -0.176; in assay [10], 0.221 (inactive).
For `C=CC[C@]1(C(N)=O)N=C(c2ccc(OCCCO)cc2)O[C@H]1c1ccccc1CN=[N+]=[N-]`, the z-score in [1] is 0.919; in assay [2], 2.24; in assay [3], -0.509; in assay [4], -0.562; in [5], -1.37; in assay [6], 2.69. Further, the z-score in assay [7] is -0.436 (inactive); in assay [8] it was -0.434; in assay [9] it was 0.501; in assay [10] it was 0.01 (inactive).
Turning to `C=C(CCCC)/C(=C/C[C@@H](OC(=O)c1ccncc1)c1cccc(OCCO)c1)c1cc(C(=O)OC)ccc1OC`, the z-score was 1.25 in assay [1]; -0.209 in assay [2]; 0.872 in [3]; -2.25 in assay [4]; -2.99 in assay [5]; 2.91 in [6]. For the same molecule, the z-score in assay [7] is 0.244 (inactive); in assay [8] it was 0.0948; in [9], -0.132; in assay [10] it was 0.767 (inactive).
As for `O=C(CS)NCCCCCNC(=O)[C@H]1C[C@H]2C(=O)N[C@@H](Cc3ccccc3)C(=O)N2[C@H]1c1ccc(O)cc1`, the z-score in [1] is -0.142; in [2], 1.62; in [3] it was -1.02; in assay [4] it was -0.193; in assay [5], 0.575; in assay [6] it was 0.248. Further, the z-score in [7] was 0.765 (inactive); in assay [8], -0.539; in assay [9] it was 0.368; in [10] it was 0.411 (inactive).
As to `CC(C)=C1C(=O)C(c2ccccc2)=C2CN3C(=O)N(CCc4ccccc4)C(=O)[C@]3(Cc3ccccc3)[C@H]21`, the z-score is -0.778 in assay [1]; 0.66 in assay [2]; 0.0577 in assay [3]; 0.492 in assay [4]; -0.895 in assay [5]; -0.366 in assay [6]. In addition, the z-score is -0.623 (inactive) in assay [7], -0.0727 in assay [8], -0.496 in assay [9] and -0.723 (inactive) in [10].
On to `C=CC[C@@]12N=C(c3ccc(OCCCO)cc3)O[C@@H]1c1ccccc1CN(Cc1ccccc1)C2=O`, for which the z-score was -0.843 in [1]; 2.38 in [2]; -1.92 in assay [3]; -3.46 in assay [4]; -4.51 in [5]; 0.0441 in [6]. Further, the z-score in [7] was -0.218 (inactive); in [8] it was -1.36; in [9], -1.45; in [10] it was -1.9 (inactive).
`C=CC[C@]1(C(=O)O)N=C(c2ccc(OCCCO)cc2)O[C@H]1c1ccccc1`: the z-score in [1] was 0.0248; in assay [2] it was 1.88; in [3], 0.0696; in [4] it was -0.394; in assay [5] it was -0.512; in [6], 0.801. The z-score in assay [7] is 0.0186 (inactive); in assay [8] it was -0.755; in assay [9] it was 1.29; in [10], 0.692 (inactive).
Turning to `O=C1c2ccccc2[C@@]2(Cc3ccccc3N(CC(F)(F)F)C2=O)[C@H](c2ccc(CO)cc2)N1C1CCCCC1`, the z-score in assay [1] is -0.449; in assay [2], 0.747; in assay [3], -0.0145; in assay [4] it was 0.129; in assay [5], -1.27; in [6], -0.0304. In addition, the z-score is 0.701 (inactive) in assay [7], 1.06 in assay [8], 0.933 in assay [9] and 0.304 (inactive) in assay [10].
For the molecule `CO[C@H]1COC(=O)CC=C[C@H](C)COC(=O)[C@@H](OCc2ccccc2)C=C[C@@H]1C`, the z-score in assay [1] is -0.696; in assay [2] it was -0.886; in [3], 0.806; in assay [4], 0.178; in [5], -1.73; in assay [6], 0.96. Besides, the z-score in [7] was 0.877 (inactive); in assay [8], 0.103; in [9] it was 0.398; in assay [10], 0.0283 (inactive).
Take `O=C/C=C/c1ccccc1Cl`: the z-score in [1] was 1.23; in [2], 0.556; in [3], 1.03; in [4] it was -0.882; in assay [5], 0.895; in assay [6] it was 1.74. For the same molecule, the z-score in assay [7] is 0.603 (inactive); in assay [8] it was 0.562; in [9], 1.09; in assay [10] it was 0.807 (inactive).
With `CSCC[C@@H]1NC(=O)CC=C[C@@H](C)COC(=O)[C@H](CCSC)NC(=O)CC=C[C@@H](C)COC1=O`, the z-score is 0.364 in assay [1]; 1.7 in assay [2]; 0.0574 in assay [3]; 0.0493 in [4]; 0.0542 in assay [5]; 0.79 in [6]. Also, the z-score in [7] is 0.647 (inactive); in [8], 0.508; in assay [9], 0.388; in assay [10] it was 0.376 (inactive).
As for `CO[C@H]1COC(=O)[C@@H](OCc2ccccc2)C=C[C@H](C)[C@@H](OC)COC(=O)[C@H](OCc2ccccc2)C=C[C@@H]1C`, the z-score was 0.665 in assay [1]; 1.21 in assay [2]; 1.45 in assay [3]; 0.301 in assay [4]; 0.0913 in assay [5]; 1.6 in [6]. For the same molecule, the z-score is 0.382 (inactive) in assay [7], -0.262 in [8], 2.82 in assay [9] and 1.76 (inactive) in assay [10].
Take `C=CC[C@@]1(C(=O)N2CCOCC2)N=C(c2ccc(OCCCO)cc2)O[C@@H]1c1ccccc1`: the z-score in assay [1] is 0.429; in assay [2], 1.9; in [3], -0.55; in [4], -0.0274; in [5] it was -0.624; in [6] it was 0.13. The z-score in assay [7] is 1.09 (inactive); in assay [8], -0.357; in assay [9] it was 0.216; in assay [10], 1.85 (inactive).
Take `C[C@H]1COC(=O)[C@@H]2CCCN2C(=O)[C@@H](C)COC(=O)[C@@H]2CCCN2C1=O`: the z-score in assay [1] was 0.507; in [2] it was 0.442; in assay [3], -0.178; in assay [4], 0.323; in [5], -0.0243; in assay [6] it was 0.799. Further, the z-score in assay [7] was 0.085 (inactive); in [8], -0.108; in assay [9], 0.0551; in assay [10] it was 1.5 (inactive).
